In PubChem BioAssay:

Key:
[1] = NFkB reporter suppression in cystic fibrosis bronchial cells – cell-based, uHTS hits, panel, cytotoxicity readout, dose response (AID 624344); settings: CF bronchial epithelial cells, PAF-induced NFkB reporter inhibition, with PAF, run 1; at 79 µM (top of the series) unless noted
[2] = as above; settings: CF bronchial epithelial cells, PAF-induced NFkB reporter inhibition, with PAF, run 2; at 79 µM (top of the series) unless noted

| Structure (SMILES) | inhibition [1] | inhibition [2] |
| --- | --- | --- |
| NC(=O)c1sc2nccc(Nc3ccccc3)c2c1N | 117% | 103% |
| CC1(C)CC(=O)C=C(NC2=CC3OC(c4ccccc4)OCC3OC2=O)C1 (stereo not given) | 103% | 114% |
| CC(C)n1c(SCc2ccccc2F)nc2c1c(=O)n(C)c(=O)n2C | 96% | 95.1% |
| Cc1c(Cl)cccc1NC(=O)CSc1nc2ncc(Cl)cc2[nH]1 | 98.5% [at 19.8 µM] | 98.7% |
| COc1ccccc1-c1cc(NC=O)c2ncc(-c3ccc(F)cc3)n2c1 | 97.7% [at 39.5 µM] | 75.8% [at 39.5 µM] |
| COc1cccc2c(SCC(=O)N/N=C/c3ccccc3)cc(C)nc12 | 104% | 106% |
| O=C(NC1CCCC(C(F)(F)F)C1)c1ccc([N+](=O)[O-])o1 (stereo not given) | 97.5% | 103% |
| O=S(=O)(c1ccc(Br)cc1)c1cnc2ccccc2n1 | 100% | 106% |
| NS(=O)(=O)c1ccc(CCNC(=O)c2ccc(C#CC3(O)CCCCC3)cc2)cc1 | 105% | 102% |
| CC(C)c1ccccc1NC(=O)COC(=O)c1c2c(nc3ccccc13)CCN(Cc1ccccc1)C2 | 76.4% | 90.6% |
| Cc1ccnc(Nc2nc(-c3sc(C)nc3C)cs2)c1 | 107% | 104% |
| Cc1ccc2nc(SCC(=O)Nc3cc(C(F)(F)F)ccc3N3CCOCC3)[nH]c2c1 | 81.3% | 48.5% |
| NC(=O)c1sc2nc3c(c(-c4ccco4)c2c1N)CCCC3 | 114% | 101% |
| CN(C)CCCN(C(=O)CCOc1ccccc1)c1nc2ccc(F)cc2s1 | 101% | 105% |
| COc1ccc(OC)c(Nc2ncnc3ccc(Br)cc23)c1 | 98.3% | 97.5% |
